This note sets out measurements from PubChem BioAssay (NCATS).

A short description of experiment [1]: qHTS assay for measurement of the activity of small molecule inhibitors on Zika virus induced Caspase-3 activity in human iPSC derived neural progenitor cells (hNPCs) (AID 1224857). Further: % of control where 0% means no effect; nearly all actives have a fitted effect of over 65% in size. The method, boiled down: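 Zika virus (2 FFU/cell) infection of human iPSC-derived NPCs, 6 h, following 1 h compound preincubation. Read-out: Caspase-Glo 3/7 luminescence.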
(In qHTS, concentration-response curves come from the screen itself.)

Experiment [2] can be described thus: qHTS assay for measurement of the activity of small molecule inhibitors on Zika virus induced Caspase-3 activity in human astrocytoma cells (AID 1224859).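 Further: plate controls were ZIKV-infected untreated cells for no effect and uninfected cells for full effect.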 In short, it runs like this:
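Caspase activation in ZIKV-infected SNB-19 cells (2 FFU/cell, 6 h) measured by Caspase-Glo 3/7 luminescence after 30 min RT; compound pre-incubated 1 h; normalised to uninfected and infected controls.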

Experiment [3] in a line: qHTS assay to identify small molecule inhibitors of chordoma cells - UCH-1 (AID 1259355). Further: on the % scale 0 is the no-effect control and ±100 the full control effect; nearly all actives have a fitted effect of over 55% in size. The method, boiled down: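 Luminescent ATP read-out (CellTiter-Glo, 30min at room temperature) measured viability of UCH-1 cells exposed for 48hr to test drugs at 15 concentrations, co-dosed with a five-agent combination of auranofin, camptothecin, doxorubicin, rubitecan and topotecan.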

The nature of experiment [4]: qHTS assay to identify small molecule inhibitors of chordoma cells - UCH-2 (AID 1259356). Further: on the % scale 0 is the no-effect control and ±100 the full control effect.
Experiment [5] is described as follows: High-throughput drug toxicity screening in the BPDCN cell line Cal-1 (AID 1224825; call rule not given here). The conditions noted are these: Cal-1 BPDCN cell viability, qHTS; at 45.8 µM (top of the series) unless noted. The method, boiled down:
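Exponentially growing Cal-1 cells, 500 per well in phenol red-free RPMI with 10% FBS, were exposed to compounds for 48 h at 37 °C, 5% CO2. Viability was read by CellTiter-Glo luminescence and normalised to DMSO (100%) and 9.2 uM bortezomib (0%).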

Experiment [6] in a line: qHTS Screen of the MIPE 4.0 Collection Against Ewings Sarcoma (RDES) (AID 1259252). Further: nearly all actives have a fitted effect of over 35% in size. Further: potency means the concentration at half of the fitted maximal effect. In short, it runs like this:
(§1)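 Compound titrations go onto adherent log-phase cells 4 h after seeding, incubate 48 h at 37C, then CellTiter-Glo luminescence reports viability relative to DMSO and cell-free controls.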

The nature of experiment [7]: qHTS Screen of the MIPE 4.0 Collection Against Ewings Sarcoma (TC71) (AID 1259253). Further: nearly all actives have a fitted effect of over 40% in size. Further: potency means the concentration at half of the fitted maximal effect. The method, boiled down: as §1
Experiment [8] is described as follows: qHTS Screen of the MIPE 4.0 Collection Against Ewings Sarcoma (TC32) (AID 1259256). Further: nearly all actives have a fitted effect of over 45% in size. Further: potency means the concentration at half of the fitted maximal effect. In short, it runs like this:
as §1

A short description of experiment [9]: NS1 protein of Zika virus - qHTS assay to identify small molecule inhibitors in human HEK 293 cells (AID 1347053).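 Further: plate controls were infected untreated cells for no effect and uninfected cells for full effect; nearly all actives have a fitted effect of over 55% in size.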 The method, boiled down:
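Following 20 h seeding, HEK 293 cells took compound, then 1 h later ZIKV MR766 (MOI = 0.5). Incubation ran 24 h at 37 C before TR-FRET detection of NS1; a drop in signal indicates inhibition.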

Experiment [10] in a line: qHTS Screen of the MIPE 4.0 Collection Against Ewings Sarcoma (EW8) (AID 1259255).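 Further: 100% = DMSO-treated cells and 0% = medium-only wells without cells; nearly all actives have a fitted effect of over 35% in size.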 In short, it runs like this:
as §1

Experiment [11] can be described thus: P-glycoprotein substrates identified in KB-3-1 adenocarcinoma cell line, qHTS therapeutic library screen (AID 1346986). Further: nearly all actives have a fitted effect of over 60% in size. The conditions noted are these: KB-3-1 parental cells viability, CellTiter-Glo, 72 h; at 44.5 µM (top of the series) unless noted. In short, it runs like this: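 KB-3-1 parental cells and P-gp-overexpressing KB-8-5-11 (colchicine omitted during assay) plated at 500 cells/well, dosed in dose-response, incubated 72 h at 37 degree C. CellTiter-Glo luminescence read; KB-8-5-11 also tested with tariquidar.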

The nature of experiment [12]: P-glycoprotein substrates identified in KB-8-5-11 adenocarcinoma cell line, qHTS therapeutic library screen (AID 1346987). Further: on the % scale 0 is the no-effect control and ±100 the full control effect; nearly all actives have a fitted effect of over 65% in size. The method, boiled down: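 KB-8-5-11: colchicine-selected sub-line of KB-3-1 over-expressing P-gp; assay medium lacked colchicine. 72 h drug exposure at 37 degree C, CellTiter-Glo.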
Experiment [13] has as its target Atrial natriuretic peptide receptor 1 (Homo sapiens) (UniProt P16066). Description: Natriuretic polypeptide receptor (hNpr1) antagonism - Pilot screen (AID 1347049; calls by dose curve;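 further: agonist-evoked cGMP luminescence read 20 min after hNppA addition; on the % scale 0 is the no-effect control and ±100 the full control effect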). In short, it runs like this: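 HEK293 cells co-expressing hNpr1 and the GloSensor pGS-40F cGMP luciferase sensor were preloaded with 2% GloSensor reagent for 2 h. Compounds were added for 30 min at room temperature, then cells were stimulated with 0.1 nM hNppA for 20 min before luminescence readout.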

Experiment [14] addresses Atrial natriuretic peptide receptor 2 (Homo sapiens) (UniProt P20594). Description: Natriuretic polypeptide receptor (hNpr2) antagonism - Pilot subtype selectivity assay (AID 1347050; calls by dose curve; further: on the % scale 0 is the no-effect control and ±100 the full control effect). In short, it runs like this: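 cGMP-sensor HEK293/hNpr2 cells; 2% GloSensor reagent 2 h RT; compounds 30 min; baseline luminescence read; 1 nM hNppC agonist 20 min RT; final luminescence read by CCD camera. Antagonism = reduced post-agonist signal.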

Experiment [15] deals with T1, Tyrosine-protein phosphatase non-receptor type substrate 1 (Homo sapiens) + Leukocyte surface antigen CD47 (Homo sapiens) (UniProt P78324+Q08722). Kind of experiment: CD47-SIRPalpha protein protein interaction - LANCE assay qHTS validation (AID 1347057; active means well fitted curve in the direction sought with a large enough effect in the signal ratio, with a control signal flat, not every such curve was filed as active; the % refers to the signal ratio; further: 0% is about no effect). The method, boiled down:
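First, His-tagged CD47 and Eu-labelled anti-His antibody met the compound for 30 min; next, site-specifically biotinylated SIRPalpha was added for 30 min; finally streptavidin-APC was added before reading the TR-FRET ratio.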
(Time-resolved FRET reads energy transfer from a long-lived donor to a nearby acceptor.)

The target of experiment [16] is T1, Tyrosine-protein phosphatase non-receptor type substrate 1 (Homo sapiens) + Leukocyte surface antigen CD47 (Homo sapiens). Kind of experiment: CD47-SIRPalpha protein protein interaction - HTRF assay qHTS validation (AID 1347058; active means well fitted curve in the direction sought with a large enough effect in the signal ratio, not every such curve was filed as active; the % refers to the signal ratio;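 further: recombinant soluble extracellular CD47 with His tag and biotinylated SIRPalpha domains; 0% is about no effect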). The method, boiled down: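 TR-FRET read (Ch1/Ch2 ratio) of soluble extracellular CD47 and Avi-biotinylated SIRPalpha domains in PBS pH 7.4 with 0.05% IGEPAL; 7-point compound titration. Sequential 30 min room-temperature steps; non-biotinylated SIRPalpha as control inhibitor.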

Experiment [17] in a line: Natriuretic polypeptide receptor (hNpr1) antagonism - Pilot counterscreen GloSensor control cell line (AID 1347045; calls by dose curve; further: on the % scale 0 is the no-effect control and ±100 the full control effect). In short, it runs like this: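 HEK293 cells carrying the GloSensor cGMP sensor (GIP/pGS-40F) were loaded with 2% GloSensor reagent for 2 h, exposed to compounds for 30 min, and then stimulated with 50 uM sodium nitroprusside for 20 min at room temperature.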
For orientation: Counterscreens check selectivity or assay interference.

Each structure is given as a SMILES string. Records with an inconclusive call do not appear. Calls of active or inactive are those of the source. Unless noted, the call rests on the fitted dose curve; in most records, active means well fitted curve in the direction sought with a large enough effect; inconclusive means small, poorly fitted or top-dose-only effect, or another doubt; inactive means no such curve, though single readings can be large; an effect the other way counts as inactive or inconclusive.

Chain of Atrial natriuretic peptide receptor 1 (Homo sapiens) (P16066 whole entry, looked up): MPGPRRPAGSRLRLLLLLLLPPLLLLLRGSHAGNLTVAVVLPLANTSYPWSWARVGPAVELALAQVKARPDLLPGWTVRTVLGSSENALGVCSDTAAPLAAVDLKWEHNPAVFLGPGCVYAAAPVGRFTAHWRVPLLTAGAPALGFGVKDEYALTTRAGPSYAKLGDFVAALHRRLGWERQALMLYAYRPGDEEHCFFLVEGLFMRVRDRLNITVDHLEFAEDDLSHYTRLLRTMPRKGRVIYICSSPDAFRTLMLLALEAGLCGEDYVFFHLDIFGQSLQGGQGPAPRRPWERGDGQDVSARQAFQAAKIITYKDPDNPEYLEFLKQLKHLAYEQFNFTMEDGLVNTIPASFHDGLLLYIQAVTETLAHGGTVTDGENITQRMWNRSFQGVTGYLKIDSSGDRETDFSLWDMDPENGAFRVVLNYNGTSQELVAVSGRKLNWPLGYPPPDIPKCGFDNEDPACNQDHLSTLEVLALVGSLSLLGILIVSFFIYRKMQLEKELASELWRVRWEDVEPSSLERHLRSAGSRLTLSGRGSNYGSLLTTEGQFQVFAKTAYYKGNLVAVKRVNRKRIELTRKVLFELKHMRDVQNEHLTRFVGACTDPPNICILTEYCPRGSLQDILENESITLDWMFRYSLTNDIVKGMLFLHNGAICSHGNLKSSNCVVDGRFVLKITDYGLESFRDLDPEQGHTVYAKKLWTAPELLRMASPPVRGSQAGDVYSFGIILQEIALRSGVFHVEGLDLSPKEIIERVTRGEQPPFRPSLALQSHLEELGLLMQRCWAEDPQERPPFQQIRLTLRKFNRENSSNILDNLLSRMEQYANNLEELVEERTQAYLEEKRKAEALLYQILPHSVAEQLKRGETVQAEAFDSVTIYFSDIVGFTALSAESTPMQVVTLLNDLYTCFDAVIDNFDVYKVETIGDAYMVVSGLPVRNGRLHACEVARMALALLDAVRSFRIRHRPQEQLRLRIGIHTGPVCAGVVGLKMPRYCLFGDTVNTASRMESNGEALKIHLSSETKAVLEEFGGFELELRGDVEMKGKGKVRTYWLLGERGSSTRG
T1 sequence (P78324 whole entry, looked up): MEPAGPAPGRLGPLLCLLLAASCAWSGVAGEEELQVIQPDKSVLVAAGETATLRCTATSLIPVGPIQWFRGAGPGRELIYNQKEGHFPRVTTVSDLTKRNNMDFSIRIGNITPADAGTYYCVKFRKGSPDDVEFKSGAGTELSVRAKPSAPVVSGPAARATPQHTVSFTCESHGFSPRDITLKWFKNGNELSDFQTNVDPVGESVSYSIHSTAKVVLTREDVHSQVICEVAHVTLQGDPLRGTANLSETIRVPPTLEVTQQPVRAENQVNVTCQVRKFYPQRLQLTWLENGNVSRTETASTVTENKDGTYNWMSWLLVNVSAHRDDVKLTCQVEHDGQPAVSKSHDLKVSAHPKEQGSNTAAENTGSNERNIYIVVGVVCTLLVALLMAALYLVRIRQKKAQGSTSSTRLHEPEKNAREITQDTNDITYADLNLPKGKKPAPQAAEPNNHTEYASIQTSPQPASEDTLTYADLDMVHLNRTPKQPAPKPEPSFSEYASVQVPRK
T1 sequence (Q08722 whole entry, looked up): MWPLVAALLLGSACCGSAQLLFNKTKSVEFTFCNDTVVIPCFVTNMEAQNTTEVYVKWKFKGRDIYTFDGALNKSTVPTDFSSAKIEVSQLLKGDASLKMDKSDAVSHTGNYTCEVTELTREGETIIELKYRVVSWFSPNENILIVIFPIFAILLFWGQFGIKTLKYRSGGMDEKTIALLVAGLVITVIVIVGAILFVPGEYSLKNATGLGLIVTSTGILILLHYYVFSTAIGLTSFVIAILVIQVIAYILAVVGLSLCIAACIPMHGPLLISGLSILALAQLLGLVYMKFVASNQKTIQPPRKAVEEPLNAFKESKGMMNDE
Chain of Atrial natriuretic peptide receptor 2 (Homo sapiens) (P20594 whole entry, looked up): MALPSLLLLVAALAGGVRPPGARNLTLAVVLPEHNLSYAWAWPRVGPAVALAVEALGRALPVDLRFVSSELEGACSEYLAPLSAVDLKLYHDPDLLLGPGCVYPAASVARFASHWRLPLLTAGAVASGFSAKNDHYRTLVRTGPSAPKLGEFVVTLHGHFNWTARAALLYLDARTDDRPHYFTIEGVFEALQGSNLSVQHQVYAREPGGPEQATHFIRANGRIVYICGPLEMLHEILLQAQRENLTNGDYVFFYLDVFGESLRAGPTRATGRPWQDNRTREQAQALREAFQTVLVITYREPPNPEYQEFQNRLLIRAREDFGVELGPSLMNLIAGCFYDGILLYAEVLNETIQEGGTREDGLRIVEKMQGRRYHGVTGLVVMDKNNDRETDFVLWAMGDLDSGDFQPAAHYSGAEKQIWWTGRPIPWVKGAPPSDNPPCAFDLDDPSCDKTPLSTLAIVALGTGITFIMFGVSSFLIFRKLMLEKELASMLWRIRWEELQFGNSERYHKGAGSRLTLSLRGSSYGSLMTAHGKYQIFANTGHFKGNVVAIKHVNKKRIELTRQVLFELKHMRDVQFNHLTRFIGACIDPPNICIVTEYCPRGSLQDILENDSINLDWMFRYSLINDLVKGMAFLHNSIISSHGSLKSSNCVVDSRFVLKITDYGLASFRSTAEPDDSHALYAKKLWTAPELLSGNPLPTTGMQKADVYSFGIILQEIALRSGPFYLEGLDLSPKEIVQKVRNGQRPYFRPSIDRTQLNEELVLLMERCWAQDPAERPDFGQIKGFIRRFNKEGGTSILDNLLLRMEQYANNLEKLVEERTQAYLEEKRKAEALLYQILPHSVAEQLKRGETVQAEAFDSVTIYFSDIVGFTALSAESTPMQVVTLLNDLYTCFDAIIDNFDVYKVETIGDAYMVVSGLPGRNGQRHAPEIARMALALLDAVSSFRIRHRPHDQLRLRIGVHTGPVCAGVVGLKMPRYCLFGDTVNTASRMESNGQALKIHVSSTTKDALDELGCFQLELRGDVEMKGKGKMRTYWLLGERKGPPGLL

Consider `Nc1ccc([As](=O)(O)O)cc1`, for which the compound was called inactive in experiment [1], in [2], in experiment [3] and in experiment [4].

Consider `C[C@](O)(CS(=O)(=O)c1ccc(F)cc1)C(=O)Nc1ccc(C#N)c(C(F)(F)F)c1`, for which the viability (% of control) in [5] stood at 5.28%. Further, the outcome in [1], in experiment [2], in [3], in experiment [4] and in experiment [9] was inactive. For the same compound, the Potency was 1.87 µM (active) in [6], 3.72 µM (active) in experiment [7] and 4.69 µM (active) in experiment [8].

In turn, `C[C@]12CC[C@@H]3c4ccc(OC(=O)N(CCCl)CCCl)cc4CC[C@H]3[C@@H]1CC[C@@H]2OP(=O)(O)O` displayed a viability (% of control) in experiment [5] of 82.9%. The compound was called inactive in experiment [1], in experiment [2], in experiment [10], in [11] and in experiment [9]. Also, the Potency entry in [6], in experiment [7], in experiment [8] and in experiment [12] was “inactive” each time.

Regarding `CCC1(c2ccccc2)C(=O)N(COC)C(=O)N(COC)C1=O`, the compound was classed as inactive in [1], in experiment [2], in experiment [3] and in experiment [4]. In experiment [12], the Potency entry is “inactive”.

In the case of `O=[N+]([O-])O[C@H]1CO[C@H]2[C@@H]1OC[C@H]2O[N+](=O)[O-]`, the compound was called inactive in experiment [1], in [2], in experiment [3], in [4] and in experiment [9]. In experiment [12], the Potency result is “inactive”.

`c1ccc2c(c1)sc1ccccc12`: the compound was called inactive in [1], in experiment [2], in [3] and in experiment [4]. Also, in experiment [12], the Potency entry was “inactive”.

As to `Clc1ccc(C(c2ccc(Cl)cc2)C(Cl)(Cl)Cl)cc1`, the result in experiment [1], in experiment [2], in experiment [3], in experiment [4] and in experiment [9] was inactive. The Potency result in experiment [12] is “inactive”.

Consider `COC(=O)[C@@H](N)CCCN/C(N)=N/[N+](=O)[O-]`, for which the call in experiment [1], in experiment [2], in experiment [3], in experiment [4] and in [9] was inactive. For the same compound, in experiment [12], the Potency entry is “inactive”.

Consider `Oc1ccc(Cl)cc1`, for which the result in experiment [1], in experiment [2], in experiment [3], in [4] and in [9] was inactive.

On to `CN1C(=O)NC(=O)C(C)(C2=CCCCC2)C1=O` (stereo not given), for which the outcome in experiment [1], in experiment [2], in [3], in experiment [4] and in experiment [9] was inactive. Besides, the Potency result in experiment [12] was “inactive”.

In the case of `NC(=O)c1cc([N+](=O)[O-])cc([N+](=O)[O-])c1`, the call in experiment [1], in experiment [2], in experiment [3], in experiment [4] and in experiment [9] was inactive. The Potency result in [12] is “inactive”.

Regarding `O=C1c2ccccc2C(=O)c2ccccc21`, the call in [1], in experiment [2], in experiment [3], in experiment [4] and in experiment [9] was inactive. Moreover, the Potency entry in experiment [12] is “inactive”.

As to `CC(C)c1c(CN(C)C(C)Cc2ccccc2)n(C)n(-c2ccccc2)c1=O` (stereo not given), the compound was classed as inactive in experiment [1], in experiment [2], in experiment [3], in experiment [4] and in experiment [9].

As to `O=C1CN=C(c2ccccc2)c2cc([N+](=O)[O-])ccc2N1`, the call in [1], in experiment [2], in experiment [3], in experiment [4] and in [9] was inactive.

With `C=C(C)[C@H]1CN[C@H](C(=O)O)[C@H]1CC(=O)O`, the call in [1], in experiment [2], in [3], in experiment [4], in experiment [13] and in [14] was inactive. Besides, the outcome in experiment [15] and in experiment [16] was inactive.

In the case of `O=C1OC(c2ccc(O)c(S(=O)(=O)O)c2)(c2ccc(O)c(S(=O)(=O)O)c2)c2c(Br)c(Br)c(Br)c(Br)c21`, the compound was classed as inactive in experiment [1], in experiment [2], in experiment [3], in [4] and in experiment [9].

As to `CCCCCCC(=O)CCCCCC/C=C/C[C@@H](O)[C@H](O)[C@@](N)(CO)C(=O)O`, the compound was classed as inactive in experiment [1], in [2], in experiment [3] and in experiment [4]. Also, the Potency result in experiment [12] was “inactive”.

For the compound `O=c1[nH]oc2c1CCNC2`, the compound was classed as inactive in experiment [1], in experiment [2], in experiment [3], in experiment [4], in [17] and in experiment [13]. Besides, the compound was classed as inactive in experiment [14], in [9], in experiment [15] and in experiment [16]. Besides, the Potency entry in experiment [12] is “inactive”.

For the compound `NNc1ccccc1`, the compound was classed as inactive in experiment [1], in experiment [2], in [3], in [4] and in [9]. Further, the Potency result in [12] was “inactive”.

Take `CC(C)(C)NCC(O)c1ccccc1Cl` (stereo not given): the call in experiment [1], in [2], in [4], in [17], in experiment [13] and in experiment [14] was inactive. The result in experiment [15] and in experiment [16] was inactive. The activity, negative = inhibition in experiment [3] was 11.9% [at 9.21 µM] (inactive).

As for `C[C@]12CCC(=O)C=C1CC[C@@H]1[C@@H]2CC[C@]2(C)C(=O)CC[C@@H]12`, the outcome in experiment [1], in experiment [2], in experiment [3], in experiment [4] and in experiment [9] was inactive.

`O=C1c2ccccc2C(=O)C1C(=O)C(c1ccccc1)c1ccccc1`: the compound was classed as inactive in [1], in [2], in experiment [3], in experiment [4] and in experiment [9].

In the case of `Cc1ncsc1CCCl`, the compound was classed as inactive in experiment [1], in experiment [2], in experiment [3], in experiment [4], in experiment [17] and in experiment [13]. In addition, the compound was called inactive in experiment [14], in experiment [15] and in [16].

As to `CC(C)=CC1C(C(=O)OCN2C(=O)C3=C(CCCC3)C2=O)C1(C)C` (stereo not given), the result in experiment [1], in [2], in experiment [3], in experiment [4] and in [9] was inactive.

`CCC(C)(C)c1ccc(O)cc1`: the result in [1], in [2], in [3], in experiment [4] and in experiment [9] was inactive. The Potency entry in [12] was “inactive”.

Turning to `CNC(C)(C)Cc1ccccc1`, the outcome in experiment [1], in experiment [2], in experiment [3], in experiment [4] and in experiment [9] was inactive. Moreover, in experiment [12], the Potency result was “inactive”.

For the compound `O=C(N/N=C/c1ccc([N+](=O)[O-])o1)c1cc([N+](=O)[O-])cc([N+](=O)[O-])c1O`, the outcome in [1], in experiment [2], in experiment [3], in experiment [4] and in [9] was inactive. Also, in experiment [12], the Potency result was “inactive”.

On to `O=c1oc2ccccc2c(O)c1Cc1c(O)c2ccccc2oc1=O`, for which the result in experiment [1], in experiment [2], in experiment [3], in experiment [4] and in [9] was inactive.
